Experimental data as given in PubChem BioAssay (NCI).
About 83,000 compounds went through this panel and 20% of them were active in at least one assay; those are over-represented in the sample as a whole.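 Negative percent growth values reflect cell death: -40 means 40% of the cells present at the start died, and -100 means all died.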 Active and inactive are the calls of the source. The calls were made as follows: active = growth percent below 10; inactive = the rest.

What was measured:
Test in all cases: NCI-60 one-dose screen, 48 h (100 = growth as untreated, 0 = no growth, -100 = all killed)
SK-MEL-2 melanoma = settings: 10 µM
EKVX NSCLC = settings: 10 µM
SN12C renal = settings: 10 µM
UO-31 renal = settings: 10 µM
TK-10 renal = settings: 10 µM unless noted
ACHN renal = settings: 10 µM
CAKI-1 renal = settings: 10 µM
A498 renal = settings: 10 µM
CCRF-CEM leukemia = settings: 10 µM
MOLT-4 leukemia = settings: 10 µM

Measured: growth

CCC(O)CC(CC)CO (stereo not given)
inactive: SK-MEL-2 melanoma 134% | EKVX NSCLC 93.7% | SN12C renal 111% | UO-31 renal 94.6% | TK-10 renal 111% | ACHN renal 105% | CAKI-1 renal 96.6% | A498 renal 99.2% | CCRF-CEM leukemia 96.2% | MOLT-4 leukemia 102%

O=[N+]([O-])c1ccc(N=Nc2ccccc2)cc1
inactive: SK-MEL-2 melanoma 94.3% | EKVX NSCLC 106% | SN12C renal 94.3% | UO-31 renal 65.7% | TK-10 renal 92.2% | ACHN renal 96.2% | CAKI-1 renal 92.8% | A498 renal 89.8% | CCRF-CEM leukemia 38.7% | MOLT-4 leukemia 79.1%

O=C(O)c1cc([N+](=O)[O-])ccc1Cl
inactive: SK-MEL-2 melanoma 97.3% | EKVX NSCLC 118% | SN12C renal 95.6% | UO-31 renal 79.9% | TK-10 renal 81.2% | ACHN renal 105% | CAKI-1 renal 101% | A498 renal 106% | CCRF-CEM leukemia 114% | MOLT-4 leukemia 73.2%

O=C(c1ccccc1)C1CCC1
inactive: SK-MEL-2 melanoma 96.7% | EKVX NSCLC 105% | SN12C renal 89.2% | UO-31 renal 76.1% | TK-10 renal 93.4% | ACHN renal 106% | CAKI-1 renal 98.5% | A498 renal 103% | CCRF-CEM leukemia 88.6% | MOLT-4 leukemia 91.3%

Clc1ccc(-c2n[nH]c3c2Cc2ccccc2-3)cc1Cl
inactive: SK-MEL-2 melanoma 99.6% | EKVX NSCLC 86.3% | SN12C renal 94.1% | UO-31 renal 72.4% | TK-10 renal 101% | ACHN renal 100% | A498 renal 110% | CCRF-CEM leukemia 89.2% | MOLT-4 leukemia 91.4%

CCOC(=O)c1coc(C(=O)OCC)c1C(=O)OCC
inactive: SK-MEL-2 melanoma 126% | EKVX NSCLC 100% | SN12C renal 112% | UO-31 renal 96.5% | TK-10 renal 118% | CAKI-1 renal 102% | A498 renal 92.2% | CCRF-CEM leukemia 112% | MOLT-4 leukemia 98.6%

C=CCNC(=O)c1ccc(OC)cc1
inactive: SK-MEL-2 melanoma 97.6% | EKVX NSCLC 109% | SN12C renal 99.1% | UO-31 renal 74.7% | TK-10 renal 120% | ACHN renal 106% | A498 renal 133% | CCRF-CEM leukemia 98.4% | MOLT-4 leukemia 102%

O=C1C[C@H](c2ccccc2)[C@H](c2ccccc2)C1
inactive: SK-MEL-2 melanoma 93% | EKVX NSCLC 106% | SN12C renal 98.7% | UO-31 renal 81.9% | TK-10 renal 94.2% | ACHN renal 102% | CAKI-1 renal 89.7% | CCRF-CEM leukemia 95.1% | MOLT-4 leukemia 94.9%

S=c1[nH]ccn1-c1ccccc1Cl
inactive: SK-MEL-2 melanoma 118% | EKVX NSCLC 112% | SN12C renal 116% | UO-31 renal 94.2% | TK-10 renal 128% | ACHN renal 101% | A498 renal 101% | CCRF-CEM leukemia 96.6% | MOLT-4 leukemia 97.4%

CCOc1ccc(/C=C/C(=O)c2ccccc2)cc1
inactive: SK-MEL-2 melanoma 91.9% | EKVX NSCLC 107% | SN12C renal 95.7% | UO-31 renal 84% | TK-10 renal 97.6% | ACHN renal 108% | A498 renal 88.8% | CCRF-CEM leukemia 55.9% | MOLT-4 leukemia 77.6%

O=C(CS)Nc1ccc2ccccc2c1
inactive: SK-MEL-2 melanoma 116% | EKVX NSCLC 119% | SN12C renal 101% | UO-31 renal 88.7% | TK-10 renal 128% | ACHN renal 93.6% | A498 renal 98.8% | CCRF-CEM leukemia 81.1% | MOLT-4 leukemia 84.5%

O=c1cc2oc3cc(O)c(O)cc3c(-c3ccccc3O)c-2cc1O
inactive: SK-MEL-2 melanoma 110% | EKVX NSCLC 84% | SN12C renal 66.4% | UO-31 renal 34.9% | TK-10 renal 108% | ACHN renal 24% | A498 renal 48% | CCRF-CEM leukemia 11% | MOLT-4 leukemia 63.8%

CN(C)c1ccc2oc(=O)c3ccccc3c2c1
inactive: SK-MEL-2 melanoma 106% | EKVX NSCLC 50.4% | SN12C renal 89.2% | UO-31 renal 81% | TK-10 renal 107% | ACHN renal 103% | CAKI-1 renal 98.4% | CCRF-CEM leukemia 110% | MOLT-4 leukemia 131%

NC(N)=Nc1cc2ccccc2c2ccccc12
inactive: SK-MEL-2 melanoma 108% | EKVX NSCLC 83.9% | SN12C renal 80.5% | UO-31 renal 57% | TK-10 renal 105% | ACHN renal 72.3% | A498 renal 59.3% | CCRF-CEM leukemia 40.5% | MOLT-4 leukemia 41.6%

COc1cc(CN)ccc1O
inactive: EKVX NSCLC 71.3% | SN12C renal 81.7% | UO-31 renal 82.7% | TK-10 renal 88.4% | ACHN renal 96% | A498 renal 128% | CCRF-CEM leukemia 93.1% | MOLT-4 leukemia 134%
active: SK-MEL-2 melanoma -8.32%

CCOC(=O)c1cc2cccc(OC)c2oc1=O
inactive: SK-MEL-2 melanoma 74.9% | EKVX NSCLC 107% | SN12C renal 107% | UO-31 renal 105% | TK-10 renal 110% | ACHN renal 117% | CAKI-1 renal 132% | CCRF-CEM leukemia 91.7% | MOLT-4 leukemia 89.9%

COc1cc(-c2ccc(NC(=O)NC3CC3)c(OC)c2)ccc1NC(=O)NC1CC1
inactive: SK-MEL-2 melanoma 96.3% | EKVX NSCLC 94.6% | SN12C renal 91.6% | UO-31 renal 46.5% | TK-10 renal 99.6% | ACHN renal 63.8% | A498 renal 59.3% | CCRF-CEM leukemia 47.8% | MOLT-4 leukemia 38.1%

CCc1ccc(/C(C#N)=C/C=C/c2ccccc2)cc1
active: SK-MEL-2 melanoma -12.2% | CCRF-CEM leukemia -5.51%
inactive: EKVX NSCLC 52.3% | SN12C renal 53.2% | UO-31 renal 42.9% | TK-10 renal 16.9% | ACHN renal 58.3% | CAKI-1 renal 53.7% | MOLT-4 leukemia 20.7%

Cc1nc2ccccc2c(C(=O)O)c1O
inactive: SK-MEL-2 melanoma 313% | EKVX NSCLC 103% | SN12C renal 98.3% | UO-31 renal 91.2% | TK-10 renal 113% | ACHN renal 97.8% | A498 renal 117% | CCRF-CEM leukemia 121% | MOLT-4 leukemia 132%

Cc1cc(Cc2cc(C)c(N)cc2N)c(N)cc1N
inactive: SK-MEL-2 melanoma 96.7% | EKVX NSCLC 109% | SN12C renal 88.3% | UO-31 renal 77.2% | TK-10 renal 146% | ACHN renal 98.8% | A498 renal 98.8% | CCRF-CEM leukemia 96.8% | MOLT-4 leukemia 73.2%

C#Cc1cccc(NC(=O)c2ccc(Cl)cc2Cl)c1
inactive: SK-MEL-2 melanoma 98.6% | EKVX NSCLC 91.3% | SN12C renal 95.7% | UO-31 renal 91.7% | TK-10 renal 106% | ACHN renal 93.5% | A498 renal 102% | CCRF-CEM leukemia 88.2% | MOLT-4 leukemia 82.1%

COc1ccccc1NC(=O)c1cc2cc(Br)ccc2cc1O
inactive: EKVX NSCLC 22.4% | TK-10 renal 39.8% | A498 renal 18.2%
active: SK-MEL-2 melanoma -31.5% | SN12C renal 9.1% | UO-31 renal -3.91% | ACHN renal -6% | CCRF-CEM leukemia -4.98% | MOLT-4 leukemia -0.261%

C/C(=N/NC(N)=O)c1ccco1
inactive: SK-MEL-2 melanoma 108% | EKVX NSCLC 100% | SN12C renal 110% | UO-31 renal 95.8% | ACHN renal 102% | CAKI-1 renal 102% | A498 renal 111% | CCRF-CEM leukemia 106% | MOLT-4 leukemia 89.9%

CCOC(=O)CSc1c([N+](=O)[O-])ncn1C
inactive: SK-MEL-2 melanoma 95.4% | EKVX NSCLC 95.6% | SN12C renal 102% | UO-31 renal 89.8% | TK-10 renal 94.2% | ACHN renal 101% | A498 renal 114% | CCRF-CEM leukemia 94.8% | MOLT-4 leukemia 94.8%

Cc1ccc(Cl)cc1NC(=O)N(C)CCO
inactive: SK-MEL-2 melanoma 97.4% | EKVX NSCLC 116% | SN12C renal 105% | UO-31 renal 76% | TK-10 renal 126% | ACHN renal 103% | A498 renal 111% | CCRF-CEM leukemia 98.7% | MOLT-4 leukemia 97.5%

COc1ccccc1N=Nc1c(O)ccc2cc(S(=O)(=O)O)ccc12
inactive: SK-MEL-2 melanoma 96.4% | EKVX NSCLC 95.2% | SN12C renal 102% | UO-31 renal 84.7% | TK-10 renal 113% | ACHN renal 98.1% | CCRF-CEM leukemia 105% | MOLT-4 leukemia 104%

O=[N+]([O-])c1ccc(-c2ncc(-c3ccc(Br)cc3)o2)cc1
inactive: SK-MEL-2 melanoma 99.1% | EKVX NSCLC 101% | SN12C renal 103% | UO-31 renal 84.5% | TK-10 renal 108% | ACHN renal 94.2% | A498 renal 68.4% | CCRF-CEM leukemia 92.6% | MOLT-4 leukemia 97.6%

O=c1[nH]cc(Cl)cc1O
inactive: SK-MEL-2 melanoma 89% | EKVX NSCLC 82.2% | SN12C renal 95% | UO-31 renal 62.4% | TK-10 renal 89.4% | ACHN renal 62.2% | CAKI-1 renal 85.9% | CCRF-CEM leukemia 49% | MOLT-4 leukemia 92.1%

C[N+](C)=c1ccc2nc3c(cc(Nc4ccccc4)c4ccccc43)oc-2c1
inactive: SK-MEL-2 melanoma 10.9% | EKVX NSCLC 90.2% | SN12C renal 79.9% | UO-31 renal 59.1% | TK-10 renal 106% | ACHN renal 82.1% | A498 renal 51% | CCRF-CEM leukemia 57.8% | MOLT-4 leukemia 38%

c1ccc(Sc2ccccc2)cc1
inactive: SK-MEL-2 melanoma 97.5% | EKVX NSCLC 101% | SN12C renal 105% | UO-31 renal 87% | TK-10 renal 101% | ACHN renal 108% | A498 renal 97.6% | CCRF-CEM leukemia 97.7% | MOLT-4 leukemia 87.4%

COc1cc2c(cc1O)CC[C@@H]1C2CC[C@@]2(C)C1CC[C@@H]2O (stereo not given in full)
inactive: SK-MEL-2 melanoma 71.1% | EKVX NSCLC 37.9% | SN12C renal 53.2% | UO-31 renal 41.8% | TK-10 renal 63% | ACHN renal 61.9% | CAKI-1 renal 33.7% | MOLT-4 leukemia 31.8%
active: CCRF-CEM leukemia 8.85%

CC(C)OC(=O)c1cc(NC(=S)OC(C)C)ccc1Cl
inactive: SK-MEL-2 melanoma 96.4% | EKVX NSCLC 85.8% | SN12C renal 93% | UO-31 renal 80.2% | TK-10 renal 86.1% | ACHN renal 98.7% | CAKI-1 renal 53.6% | CCRF-CEM leukemia 88.8% | MOLT-4 leukemia 75.7%

COC(=O)c1ccc(C(C)C)cc1
inactive: SK-MEL-2 melanoma 116% | EKVX NSCLC 92.3% | SN12C renal 99.1% | UO-31 renal 97.4% | ACHN renal 101% | CAKI-1 renal 96.8% | A498 renal 129% | CCRF-CEM leukemia 83.9% | MOLT-4 leukemia 101%
